Measurements as given in PubChem BioAssay (NCATS).
Records with an inconclusive call do not appear. Values without a mark were called inactive. The source made the active and inactive calls. The call rests on the fitted dose curve; in most records, active means well fitted cell-killing curve with a large enough effect; inconclusive means small, poorly fitted or top-dose-only effect, or effect the other way; inactive means flat fitted curve, though single readings scatter.

These molecules were tested on CAOV3 (assay: Primary qHTS to identify gynecologic anti-cancer compounds using libraries of approved drugs and bioactive compounds (AID 1345084; further: nearly all actives have a fitted effect of over 55% in size)). Settings: Gynecologic cancer cell panel viability, ATPlite luminescence, 48 h; series mostly up to 57.5 µM; activity change, negative = cytotoxicity: at the top concentration.
Procedure, shortened: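 In this quantitative HTS, cell killing is estimated from loss of ATP-dependent luciferase light. Cells see five compound concentrations over a 48 h exposure.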
On the % scale 0 is the no-effect control and ±100 the full control effect; potency means the concentration at half of the fitted maximal effect.

Structure (SMILES)	activity change, negative = cytotoxicity	Potency
C[C@@H]1C[C@H](C)CN(CCC(=O)Nc2ccc(Br)cc2)C1	-17.6%	–
O=[N+]([O-])c1cn2c(n1)OC[C@@H](OCc1ccc(-c3ccc(OC(F)(F)F)cc3)nc1)C2	14.3%	–
C=C1CCC2[C@](C)(CCC[C@@]2(C)C=O)[C@H]1CC/C(C)=C/CO (some centres undefined)	20%	–
COc1ccc(CCc2nc3cc(-c4c(C)noc4C)ccc3n2CC(C)N2CCOCC2)cc1Cl (centres undefined)	-2.6%	–
O=C(NCC(=O)N1CCCC1)Nc1ccc2cnccc2c1	15.3%	–
C=C(C)C(=O)O[C@H]1[C@H]2C(=C)C(=O)O[C@@H]2/C=C(\CO)CC/C=C(/C=O)[C@@H]1O	-19% [at 38.5 µM]	–
COc1c(C)cc(NC(=O)c2nn(Cc3ccc(F)cc3)c3c2CN(C(=O)c2ccc[nH]2)C[C@]3(C)C(N)=O)cc1C	-4.37% [at 11.6 µM]	–
Cc1[nH]c2ccccc2c1CCNCc1ccc(/C=C/C(=O)NO)cc1	–	1 µM (active)
O=C(NC1CCC1)c1ccc(C#Cc2cccc(F)c2)nc1	-6.78%	–
COc1ccc(NC(=O)C2C[C@H](C)CC[C@H]2C(C)C)cc1 (some centres undefined)	-2.17%	–
COc1cc(OC)c2c(=O)[nH]c(-c3cc(C)c(OCCO)c(C)c3)nc2c1	-24%	–
CC1(C=O)CCCC2(C)C1CCC13CC(CO)C(CCC12)C3 (centres undefined)	-19.7%	–
COc1c2c(nc3occc13)C(CC=C(C)C)(OC)C(O)CC2 (centres undefined)	-0.248% [at 38.5 µM]	–
Cn1ncnc1[C@@H]1c2n[nH]c(=O)c3cc(F)cc(c23)N[C@H]1c1ccc(F)cc1	9.36%	–
O=C(O)c1cccc(-c2ccc(-c3cn(C(=O)N4CCCCC4Cc4ccccc4)nn3)cc2)c1 (centres undefined)	-23.7%	–
Cc1cccc(-c2[nH]ncc2-c2ccc(F)c(-c3cnn(CCO)c3)c2)n1	20.8%	–
CC1(C)CCC2(C(=O)OC3OC(COC4OC(CO)C(O)C(O)C4O)C(O)C(O)C3O)CCC3(C)C(=CCC4C5(C)CCC(OC6OCC(O)C(O)C6O)C(C)(C)C5CCC43C)C2C1O (centres undefined)	1.87% [at 11.6 µM]	–

Structure (SMILES)	activity change, negative = cytotoxicity	Potency
CC(=O)O[C@@H]1[C@@H](O)[C@H](O[C@@H]2[C@@H](O)[C@@H](O)[C@H](O[C@H]3[C@H](O[C@H]4[C@H](O[C@H]5CC[C@@]6(C)C(CC[C@]7(C)C6CC=C6[C@@H]8CC(C)(C)CC[C@]8(C(=O)O)CC[C@]67C)[C@]5(C)CO)O[C@H](CO)[C@@H](O)[C@@H]4O)OC[C@@H](O)[C@@H]3O)O[C@H]2C)OC[C@H]1O (some centres undefined)	10.9% [at 11.6 µM]	–
CN(C)CC#CCCC(=O)C(O)(c1ccccc1)C1CCC1 (centres undefined)	27.3%	–
Cc1cn2c(n1)Cc1ccc(Cl)cc1C(c1ccc(N)cc1)=N2	-2.19%	–
CC1(CO)CC(O)[C@]2(C(=O)O)CCC34CC3(C=CC3[C@]5(C)C(CC[C@]34C)C(C)(CO)[C@@H](O)[C@H](O)[C@@H]5O)C2C1 (some centres undefined)	8.15% [at 25.3 µM]	–
CC(=O)O[C@H]1C[C@@](O)(C(C)C)[C@@H]2[C@@H](OC(=O)c3ccc(O)cc3)CC(C)=CC[C@@]12C	-28.7% [at 25.3 µM]	–
Cc1ccc(C(C)C)c(O[C@@H]2O[C@H](CO)[C@@H](O)[C@H](O)[C@H]2O)c1	-5.74% [at 38.5 µM]	–
O=C1Nc2ccccc2-c2nc3ccccc3c(=O)n2-c2c(O)cccc21	-1.09% [at 38.5 µM]	–
COc1ccc(CN2CCN(CCCSc3cc(C(C)(C)C)c(O)c(C(C)(C)C)c3)CC2)c(OC)c1OC	11% [at 11.6 µM]	–
CN(C)c1ccnc2sc3c(=O)n(N4CCCCCC4)cnc3c12	4.01%	–
Cc1c(C(=O)NCc2cccnc2)nn(-c2ccc(Cl)cc2Cl)c1-c1ccc(Cl)cc1	3.18%	–
CC(C)=CCc1cc2c(cc1O)OC[C@H]1c3ccc(O)cc3O[C@@H]21	-8.22% [at 38.5 µM]	–
Cn1cc(-c2ccc(F)c(C(F)(F)F)c2)nc1C1CCN(c2ncnc3[nH]ncc23)CC1	-21.2% [at 25.3 µM]	–
O=C(O)CCc1nccc2c1[nH]c1ccccc12	7.29%	–
NS(=O)(=O)c1ccc(N2CCN(CC[C@@H]3OCCc4ccccc43)CC2)cc1	9.7%	–
CC1(C)CC[C@]23CO[C@@]4(CCC5[C@@]6(C)CC[C@H](O[C@@H]7OC[C@H](O[C@@H]8O[C@H](CO)[C@@H](O)[C@H](O)[C@H]8O[C@@H]8OC[C@@H](O)[C@H](O)[C@H]8O)[C@H](O)[C@H]7O)[C@@](C)(CO)C6CC[C@@]5(C)[C@]4(C)CC2=O)[C@@H]3C1 (some centres undefined)	7.02% [at 11.6 µM]	–
Cc1ccc(CNc2ncnc3ccc(-c4ccc(CO)o4)cc23)o1	-3.68%	–
C/C(=C/CO)CCC1C(C)CCC2C(C)(C)CCCC12C (centres undefined)	2.51%	–
